Results on 40 molecules are retold here after PubChem BioAssay (Tox21).

Inconclusive results are not listed. Entries that show only a call come without a potency. Active and inactive are the calls of the source. Calls come from the whole dose curve.
Potency is the fitted concentration of half-maximal effect.

Chain of Acetylcholinesterase (Homo sapiens) (P22303 whole entry, looked up): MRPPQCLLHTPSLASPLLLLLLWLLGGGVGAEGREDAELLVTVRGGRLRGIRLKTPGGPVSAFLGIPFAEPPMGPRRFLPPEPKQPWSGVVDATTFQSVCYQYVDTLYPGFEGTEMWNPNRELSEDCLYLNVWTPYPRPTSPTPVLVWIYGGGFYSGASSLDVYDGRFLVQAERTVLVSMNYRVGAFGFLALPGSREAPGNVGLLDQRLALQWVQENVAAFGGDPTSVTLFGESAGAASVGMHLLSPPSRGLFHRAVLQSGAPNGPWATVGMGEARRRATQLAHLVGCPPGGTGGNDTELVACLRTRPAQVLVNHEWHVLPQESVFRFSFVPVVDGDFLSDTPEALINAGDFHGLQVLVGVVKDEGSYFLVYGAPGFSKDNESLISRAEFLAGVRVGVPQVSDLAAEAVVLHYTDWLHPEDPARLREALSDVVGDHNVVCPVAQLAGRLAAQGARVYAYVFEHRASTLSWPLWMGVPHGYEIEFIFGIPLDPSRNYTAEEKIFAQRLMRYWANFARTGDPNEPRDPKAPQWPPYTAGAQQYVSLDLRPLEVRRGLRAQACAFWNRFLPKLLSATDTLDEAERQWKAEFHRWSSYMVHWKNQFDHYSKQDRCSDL

This test deals with Acetylcholinesterase (Homo sapiens) (UniProt P22303). The test can be described thus: Acetylcholinesterase (AChE) small molecule antagonists: colormetric cell-based qHTS assay (AID 1347395). Note: nearly all actives have a fitted effect of over 30% in size. As to conditions: SH-SY5Y cells AChE activity, colorimetric (Ellman); series mostly up to 115 µM. The source says:
National Center for Advancing Translational Sciences [NCATS]
Division of Preclinical Innovation [DPI]
U.S. Environmental Protection Agency [EPA]
National Institutes of Environmental Health Sciences [NIEHS]
National Toxicology Program [NTP]
U.S. Food and Drug Administration [FDA]
Acetylcholinesterase (AChE) is the primary cholinesterase in the body that hydrolyzes a key neurotransmitter, acetylcholine. Inhibition of AChE activity can lead to neurotoxicity. The known inhibitors include organophosphorous pesticides (OP), chemical warfare agents, drugs, and various phytochemicals.
A homogenous cell-based assay using the Amplite Colormetric acetylcholinesterase assay kit (AAT Bioquest, Sunnyvale, CA) was used to evaluate the chemicals in the Tox21 10K library that inhibit AChE activity. The assay uses 5, 5-dithiobis-(2-nitrobenzoic acid) (DTNB) to quantify the thiocholine produced from the hydrolysis of acetylthiocholine by AChE from the SH-SY5Y cells.
Tox21 Assay Protocol Summary:
For the cell-based AChE assay, 2,000 SH-SY5Y cells in 4 uL/well were dispensed into black, clear-bottom 1536-well plates using a Multidrop Combi dispenser (Thermo Scientific, MA). The assay plates were incubated overnight at 37 C to allow cells to attach to the wells, followed by the transfer of 23 nL of compound or DMSO (vehicle control) by a Pintool Station (Wako Automation, CA). The plates were incubated for 30 min at 37 C and 5% CO2, followed by the addition of 4 uL of detection cocktail solution (DTNB, acetylthiocholine) into each well using a Flying Reagent Dispenser (Beckman Coulter, CA) and then 90 min incubation at 37 C.
(In general: Quantitative high-throughput screening tests each substance at several concentrations.)
With `O=C1CC(=O)NC(=O)N1`, the Potency result was “inactive”.

For `C/C(=N\NC(=O)Nc1cc(F)cc(F)c1)c1ncccc1C(=O)O`, the Potency entry is “inactive”.

As to `CNC(=O)Oc1ccccc1C(C)C`, the Potency is 3.56 µM (active).

Turning to `O=P(O)(O)c1ccccc1`, the Potency entry is “inactive”.

Regarding `C=C(Cl)CCl`, the Potency entry was “inactive”.

`ClCCCCCCCl`: the Potency entry is “inactive”.

Regarding `CCCCCCCCBr`, the Potency result was “inactive”.

As to `CCC1(CC)C(=O)C=CNC1=O`, the Potency entry is “inactive”.

For the molecule `CCCC[N+](=O)[O-]`, the Potency entry is “inactive”.

Turning to `CN(C)CCN(C)C`, the Potency entry is “inactive”.

Take `NCC1(CC(=O)O)CCCCC1`: the Potency entry was “inactive”.

In the case of `CC(=O)CN(CC(C)=O)N=O`, the Potency result is “inactive”.

Consider `COc1cc(CCN)cc(OC)c1OC`, for which the Potency entry is “inactive”.

Take `OP(O)c1ccccc1`: the Potency result was “inactive”.

With `CC(C)[N+](C)(CCC(C(N)=O)(c1ccccc1)c1ccccc1)C(C)C`, the Potency result is “inactive”.

As for `O=S1(=O)OCCO1`, the Potency entry was “inactive”.

Take `CC(C)(O)C(Cl)(Cl)Cl`: the Potency result is “inactive”.

With `NNCc1ccccc1`, the Potency result was “inactive”.

Turning to `O=C(O)CBr`, the Potency entry is “inactive”.

In the case of `CCCCCCCCSC(=O)Oc1cc(Cl)nnc1-c1ccccc1`, the Potency result was “inactive”.

With `C1CN2CCC1CC2`, the Potency entry is “inactive”.

Regarding `CN(C)C(=O)Oc1cc(OC(=O)N(C)C)cc(C(O)CNC(C)(C)C)c1` (stereo not given), the Potency result was “inactive”.

In the case of `O=C(O)C(Br)(Br)Br`, the Potency entry was “inactive”.

Regarding `CS(=O)(=O)Cl`, the Potency result is “inactive”.

In the case of `CC(C)NCC(O)c1ccc([N+](=O)[O-])cc1` (stereo not given), the Potency result is “inactive”.

Regarding `BrCc1ccc(Br)cc1`, the Potency was 71 µM (active).

As for `COc1ccccc1OC`, the Potency entry is “inactive”.

For `ClC1=C(Cl)C2(Cl)C(CBr)CC1(Cl)C2(Cl)Cl` (stereo not given), the Potency result is “inactive”.

As for `CCOC(=O)NC(C)(C)Cc1ccc(Cl)cc1`, the Potency result was “inactive”.

`S=C=S`: the Potency result is “inactive”.

For the molecule `C[C@H](CN1CCOCC1)C(C(=O)N1CCCC1)(c1ccccc1)c1ccccc1`, the Potency result is “inactive”.

`COC(=O)c1ccc(CBr)cc1`: the Potency result was “inactive”.

Regarding `CCN(CC)C1CCCCC1`, the Potency result was “inactive”.

In the case of `CCc1ccc(C2CCNCC2)cc1`, the Potency entry is “inactive”.

For `CC[C@H](N)c1ccccc1`, the Potency result was “inactive”.

On to `NCCOS(=O)(=O)O`, for which the Potency result is “inactive”.

For `Cc1ccc2cc(C)ccc2c1`, the Potency entry was “inactive”.

As for `CC1N=C(N)OC1c1ccccc1` (stereo not given), the Potency result is “inactive”.

On to `O=c1[nH]c2ccccc2n1C1CCNCC1`, for which the Potency result was “inactive”.

Regarding `Cc1cccc2sc3nncn3c12`, the Potency was 39.9 µM (active).
